The text below walks through data of PubChem BioAssay (NCI).

About 83,000 compounds went through this panel and 20% of them were active in at least one assay; those are over-represented in the sample as a whole.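 A percent growth of 40 corresponds to 60% growth inhibition; 0 means no net growth; -100 means all cells died. Active threshold: below 10.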 A number with no mark means an inactive call. Activity calls are given as the source filed them.

This test relates to MOLT-4 leukemia. In words: NCI-60 one-dose screen, 48 h (100 = growth as untreated, 0 = no growth, -100 = all killed). Conditions: 10 µM unless noted. How it is done:
Growth inhibition of the MOLT-4 human tumor cell line is measured as a screen for anti-cancer activity. Cells are grown in 96 well plates and exposed to the test compound for 48 hours. Compounds are tested at a single concentration, which is 10^-5 M for most compounds. The reported endpoint is percent growth (GI% or GIPRCNT), where numbers from 0 - 100% represent growth inhibition, and numbers from -100% - 0 represent cell death. For example, a value of 40 represents 60% growth inhibition. A value of 0 means no net growth occurred over the course of the experiment. A value of -40 indicates 40% of cells at the beginning of the experiment died by the end of the experiment. A value of -100 means all cells are dead at the end of the experiment.
NCI-60 Human Tumor Cell Lines Screen was performed using the standard one-dose NCI protocol, which is described in more detail at https://dtp.cancer.gov/discovery_development/nci-60/default.htm.
Compounds with GIPRCNT values below 10 were considered active. Activity score was based on GIPRCNT using the following formula: […]
Score is 0 for GIPRCNT values of 100 or above, 50 for GIPRCNT values of 0, and 100 for GIPRCNT values of -100.
For `O=[N+]([O-])c1ccc(C(Br)c2ccc([N+](=O)[O-])cc2)cc1`, the growth is 12.5%.

Take `CCCCCCCCCCCCCCCCCC1=NCCCN1CCO`: the growth was 102%.

Take `S=c1[nH]c2cc(Cl)ccc2s1`: the growth was 108%.

On to `COc1cc(/C=C/C(=O)CC(=O)/C=C/c2ccc(O)c(OC)c2)ccc1O`, for which the growth was 31.4%.

Take `CC(C)(C)c1ccc(O)c(-c2ccccc2)c1`: the growth was -54.2% (active).

As for `CCOC(=O)NC(/C=C/c1ccccc1)NC(=O)OCC`, the growth was 98.7%.

On to `O=C(Cc1nc2cc(Cl)c(Cl)cc2nc1CC(=O)c1cccnc1)c1cccnc1`, for which the growth is 38.8%.

In the case of `CCSc1nc2ccccc2o1`, the growth was 100%.

As to `CN(C)c1ccc(C(=C2C=CC(=[N+](C)C)C=C2)c2ccc(N(C)C)cc2)cc1`, the growth is -11.4% (active).

As to `Oc1ccc2ccccc2c1N=Nc1ccccn1`, the growth was 11.4%.

Regarding `c1ccc(-c2cc3cc4ccccc4cn3c2)cc1`, the growth was 83.2%.

With `Cc1cc(C)c(C#N)c(Sc2nc(C)c([N+](=O)[O-])c(C)c2C#N)n1`, the growth was 39.7%.

With `COC(=O)Nc1nc2ccc(C3(c4ccc(F)cc4)OCCO3)cc2[nH]1`, the growth was 21.8%.

Take `O=C(C[P+](c1ccccc1)(c1ccccc1)c1ccccc1)c1ccccc1`: the growth is 92.3%.

Regarding `O=C1/C(=C/c2ccccn2)CCc2ccccc21`, the growth was 49%.

As to `O=C(/C=C/C(Cl)(Cl)Cl)Nc1ccc(Cl)cc1`, the growth was 84.2%.

Consider `Oc1cc(Cl)ccc1Cc1ccc(Cl)cc1O`, for which the growth was 43.5%.

As to `N#C/C(=N\Nc1ccc(Cl)cc1)C(=O)C1CC1`, the growth was 79.8%.

On to `COC(=O)c1nc(=S)[nH]c(C(=O)OC)c1C(=O)c1ccc(Cl)c(Cl)c1`, for which the growth was 130%.

Consider `Oc1ccc2ccccc2c1N=Nc1nccs1`, for which the growth is -4.26% (active).

`Oc1ccccc1N=Cc1ccccc1`: the growth is 81.2%.

Take `Cc1cc(C)c([I+]c2c(C)cc(C)cc2C)c(C)c1`: the growth is -41.1% (active).

For `Cc1cc(C(N)=O)cc(C)c1C(=O)OCCCl`, the growth is 95.8%.

Consider `CC1=CC(=O)C=CC1(C)C(Cl)(Cl)Cl` (stereo not given), for which the growth was 93.9%.

For the molecule `C[n+]1ccccc1C[n+]1ccccc1`, the growth is 83.6%.

For `Oc1ccc(Br)cc1Sc1cc(Br)ccc1O`, the growth is 40.4%.

As to `CN(C)c1ccc(/C=C/c2cc[n+](C)c(/C=C/c3ccc(N(C)C)cc3)c2)cc1`, the growth was -26.5% (active).

Regarding `Cc1cc2cccnc2c2ncccc12`, the growth was 5.73% (active).

With `OC(Cc1cc(CC(O)(C(F)(F)F)C(F)(F)F)nc(CC(O)(C(F)(F)F)C(F)(F)F)c1)(C(F)(F)F)C(F)(F)F`, the growth is -8.17% (active).

Turning to `COc1cc(OC)c(/C=C/c2c3ccccc3cc[n+]2C)c(OC)c1`, the growth was 14.7%.

As to `Oc1c(Cl)cc(Cl)cc1C=NCC1CCC(CN=Cc2cc(Cl)cc(Cl)c2O)CC1` (stereo not given), the growth is 78.1%.

On to `CC(=O)c1c(O)c(C)c(O)c2c1OC1=CC(=O)C(C(C)=O)C(=O)C12C` (stereo not given), for which the growth was 71.9%.

Take `CN(C)CC(C)(CN(C)C)C(=O)/C=C/c1c(Cl)cccc1Cl`: the growth was -19.3% (active).

In the case of `COc1ccc(C(OCC2OC(n3ccc(NC(=O)c4ccccc4)nc3=O)C(O)C2O)(c2ccccc2)c2ccccc2)cc1` (stereo not given), the growth is 3.18% (active).

`CCCCCCCCCCCCNCCCc1ccccc1`: the growth was 54.8%.

Turning to `NC(=S)Nc1ccc2c(c1)Cc1ccccc1-2`, the growth was 88.7%.

In the case of `OC(CSc1ccccc1)CN1CCN(c2ccc(Cl)cc2)CC1` (stereo not given), the growth was 83%.

As to `Cc1cc(I)nc2ccccc12`, the growth is 101%.

For `CCN(CC)CC(O)CNc1ccc(NCC2CO2)c2c1C(=O)c1ccccc1C2=O` (stereo not given), the growth was -23.1% (active).

On to `CCCCCCCCCCCC[S+](C)CC(=O)[O-]` (stereo not given), for which the growth was 32.9%.
